88 sequences from the supplement of paper PMC11417369 can be followed below.

The full ranking holds about 25,000 sequences; the median of “ln(normalized median fluorescence intensity)” is about 9.7, and the highest 2% start at about 11. The sample as a whole holds a higher share of the highest values than the screen did.

In the assay the test system is PfAP2-HC AP2 domain (GST-tagged). Description: gcPBM binding intensity (ln(normalized median fluorescence intensity)); higher = stronger DNA binding. The essentials: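 Using an Agilent 4 × 180k array, primer-extended double-stranded 36-bp intergenic genomic probes and negative controls were exposed for 1 h to GST-fused P. falciparum DNA-binding domains expressed in E. coli. Binding was carried out in 1× PBS with 1% milk, 0.2 mg/ml BSA, 0.5% salmon testes DNA and 0.03% Triton X-100, and protein was detected with Alexa488 anti-GST antibody and a 488 nm scan. Binding intensity is the highest Masliner-normalised natural-log median intensity across replicate spots of either probe orientation.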
Regarding “TTTTTTTTTTTTTTTTTTTGATTCTTATAAAAATTT [GTGCAC_negctrl_site240]”, the “gcPBM binding intensity (ln)” value was 8.56.
“TATTTAAAATAATGTGCAAAAGAATAAATAAATAAA [TGCATGCA_negctrl_site194]”: the “gcPBM binding intensity (ln)” value was 9.74.
Then “TAGACTCCCAGACACACACACACACCCATATAATAT [CACACA_site593]”, with 10.5; and “AACTTTATTCCTAATTGTACACATATATATATATAT [XGTACX_site6823]”, with 10.
Under “ATATCTTATATTATCACACACACACCCACAAAACAG [CACACA_site1464]” stands 11.5; under “AAAAATAAAATATATACATGCATATACATATTATAT [TGCATGCA_site668]”, 9.65; under “TATTCCCCCCAACACACACACACACCGACATACCAC [CACACA_site8723]”, 11.5.
Then “ATTTTTTTTTTTTTTTTTTTTTTTTGGAGAAAGAGA [CACACA_negctrl_site1119]”, with 8.98.
Take “AAAAGAGAAATGGGCACACACACACCGATTATATAT [CACACA_site4942]”: the “gcPBM binding intensity (ln)” value was 11.
Under “ATAAAAAAGAAACAAACACACATACATACAAACAAA [CACACA_site4256]” stands 10.3; under “TAATTTTTTTTAAACACACACATTACATTCAAAAAT [CACACA_site127]”, 10.1; under “CATATTCCCCCCCACACACACACACCCATACATACC [CACACA_site2303]”, 10.6.
In the case of “AAATATATTTCACGCACACACACCCCAAATAAATTT [CACACA_site3820]”, the “gcPBM binding intensity (ln)” value is 11.2.
“ATATAAAATAGACACGCACACAAAAAAAAAAAAAAA [CACACA_site3522]”: the “gcPBM binding intensity (ln)” value stood at 10.4.
Then “TTTATTTTTATGGTCACACATATTTTTAAAACTATA [CACACA_site4372]”, with 9.77; and “TGAATAAATCAAAGCACACATACACCCACATATATA [CACACA_site286]”, with 10.2; and “TATATTTCAGGGGGGAGTACAAATTTTTTTATATAA [XGTACX_site1600]”, with 10.
For “TGTACAAATATGTTGAAAATAAAATTTCAATATATT [XGTACX_negctrl_site13]”, the “gcPBM binding intensity (ln)” value was 9.32.
Then “TACGTAGCCACACTAACACACACAAATATGCACAAT [CACACA_site8942]”, with 10.9; and “AATAAATAAAAATGCACACAGTTAACATGTTGAATT [CACACA_site4795]”, with 10.2.
Then “ATTCAATAAACGTATTGTACAAAAGAACGATATATT [XGTACX_site2533]”, with 9.78.
Then “CAAAAGGATAGGCACACACACACACCGATATATATA [CACACA_site8685]”, with 10.7; and “CACGCACGCACATACACACACATACACATATAAATA [CACACA_site6907]”, with 10.1.
As to “TATAGCAAAAAATTTACACACATGTTTTTTCTATAC [CACACA_site325]”, the “gcPBM binding intensity (ln)” value was 9.9.
Then “ACAAAAAAAAAAAAAATACACACACATAAAAAAAAA [TGCATGCA_negctrl_site333]”, with 10.2.
For “TACATATTTATATACACACACACACGGATATTTATA [CACACA_site7239]”, the “gcPBM binding intensity (ln)” value is 11.
On to “AAAAAAAAAAAAAACACACACACACCCATACCCATA [CACACA_site5577]”, for which the “gcPBM binding intensity (ln)” value stood at 10.5.
Then “CACATATATACACATACACACACACCCATACACCCA [CACACA_site8505]”, with 11.
Then “CATATACACCAACACACACACACACCCACAAAAAAA [CACACA_site496]”, with 11.3.
Under “GCATACATCAAGCACACACACACACGCACACGCACA [CACACA_site6311]” stands 11.3.
With “CATATAAATAAATACACACACACACGCCTTATAATT [CACACA_site7830]”, the “gcPBM binding intensity (ln)” value amounted to 11.6.
Turning to “TATAAATATAGACACACACACACCAAAGCGTAGCGC [CACACA_site6179]”, the “gcPBM binding intensity (ln)” value was 10.3.
Under “CACCCACCCAGACACACACACACACCCCCACCCATA [CACACA_site367]” stands 11.6; under “ATAGACAGCGCACAAACACACAAACACAGACCCCCA [CACACA_site4409]”, 10.2.
Then “CACCCACTAATAAACACACACATATATATATATATA [CACACA_site389]”, with 10.4.
Under ATGTTATAATTTAGTGTGCACATATTAAGAGGAACA stands 10.1; under “CGCACAAAAATATACACACACACATATATATTTATT [CACACA_site3645]”, 10.4.
As to “ATATAGTATAATAAAAGTACATTTTGATTTTTTCTC [XGTACX_site1797]”, the “gcPBM binding intensity (ln)” value was 9.61.
Under “AATACATGCTTATTTTAACACACAAATGGTAGTAAT [CACACA_site8154]” stands 9.83.
Then “ATATACATTAAATGAACACACATAAATAAATTACAT [CACACA_site2852]”, with 9.89; and “TATGGAATAAATTTATCCATACATCTTATAACATAT [XGTACX_negctrl_site500]”, with 9.63; and “AAGTATTATATATTTTGTACATATATAAAACCACAA [XGTACX_site5508]”, with 9.61.
As for “GTTTACATTTTAAGAAGTACAAAATTTATGGTTAAA [XGTACX_site450]”, the “gcPBM binding intensity (ln)” value worked out at 9.42.
With “CCCACAGACGGACACACACACACACCGACACATATA [CACACA_site4356]”, the “gcPBM binding intensity (ln)” value is 11.
Under “AATAGAATAATCCTTACACACACACCCACACGAATA [CACACA_site8053]” stands 10.4; under “AAAAAAAAAAAAAACACACATACACGCCCACCCATA [CACACA_site3391]”, 10.4.
Then “TAATTACCATATGGTACACACATATATATCTGTATA [CACACA_site5849]”, with 9.96; and “ATGTGTTTCTTCAATTGTACTAAAAGGTATATATTG [XGTACX_site4608]”, with 9.63; and “AACGCACGAGGACACACACACATATTTATATTTATA [CACACA_site6608]”, with 11.4.
Then “TATATAATATATATGACACACATATTTATATAAATA [CACACA_site4054]”, with 9.57; and “AAAAAAAAAAAAAACACACACACAAATACAAATACA [CACACA_site414]”, with 11.5; and “ATCTTATATGATCACACACACACGCACAAAACAGAA [CACACA_site4913]”, with 10.4.
For the sequence “ATTAATTATATATATACACACACATACACCCAAATA [CACACA_site9126]”, the “gcPBM binding intensity (ln)” value amounted to 10.3.
Under “ATGATATATAGACACACACACATATTTATATACATT [CACACA_site6404]” stands 10.9; under “AATAGATATATAAATACACACAAACATACCTATATA [CACACA_site7823]”, 10.6; under “AAAAAAAACAGACACACACACATAAATATAAATAAA [CACACA_site6214]”, 10.5.
On to “AAAAAAACATGAAACACACACAAATATTTATTTATA [CACACA_site6967]”, for which the “gcPBM binding intensity (ln)” value is 10.2.
Under “TTGGCATACGGACACACACACACACCCAGACATATA [CACACA_site4492]” stands 10.4; under “AACAAATACGAACACACACACACACTAAAAAAAAAA [CACACA_site6386]”, 10.8.
Then “CAAGAAAAGAAACACACACACATATATATATATATA [CACACA_site3881]”, with 11.2; and “CATACACAGAAACACACACACATATATACATATATA [CACACA_site1094]”, with 10.4.
In the case of “GAAATAATTTCATATACACACATATACATACATACA [CACACA_site1358]”, the “gcPBM binding intensity (ln)” value was found to be 9.95.
Under “TGCTATTTTTTCCTTTTTTTGTATCACAATCATATA [CACACA_negctrl_site1576]” stands 9.74.
Then “TATATACATATATACACACACATATATATATATATA [CACACA_site2805]”, with 10.1.
Then “TATAAATAAATATACACACACACATATAAATATGTA [CACACA_site6504]”, with 10.4; and “AAAAAAAAAAAACACACACACATAGACCTCCAATAG [CACACA_site3562]”, with 10.3.
“TGGGATAGATCATTTACACACACAAAAAAAAAAAAA [CACACA_site2140]”: the “gcPBM binding intensity (ln)” value was 9.89.
Then “AAAGATAAAAAAAGTACACACACACCGATATATATA [CACACA_site9006]”, with 10.6; and “CAAATACACGGACACACACACACAAAAAAAAAAAAA [CACACA_site6385]”, with 11; and “AACATACATAAACACACACACACACCCACAGAGACA [CACACA_site4430]”, with 11.
In the case of “TATATATATATTTATACACACACATATATTTATATA [CACACA_site8054]”, the “gcPBM binding intensity (ln)” value was 10.1.
Then “GTTTTCATCCAAAAAAGTACATTTATTTTTATACGA [XGTACX_site1039]”, with 9.39; and “TAAACAGACATATAAACACACATATAAACCGACATA [CACACA_site2478]”, with 10.3; and “TATATGTTTGAATATACACACAACATATTTATATAT [CACACA_site7832]”, with 9.74.
For “TACATACAGAAACACACACACACATATATATATATA [CACACA_site2919]”, the “gcPBM binding intensity (ln)” value was 11.1.
Consider “AACCACAGACATATAACACACATATACAATATATAT [CACACA_site5142]”, for which the “gcPBM binding intensity (ln)” value was 10.4.
Then “AAAGATGATAAAATATGTACACACAGTTTATACATT [XGTACX_site8703]”, with 9.95; and “AATAAATATATATTCACACACAAACATATATATATA [CACACA_site4023]”, with 10; and “AAAGAAAGAAAACACACACACATATATATATATCAA [CACACA_site3743]”, with 10.9.
Under “AGGAAGGAAATAAATCAACACACATATATTATATAT [CACACA_site8678]” stands 9.87.
Under “CACAAACAAAGACACACACACACACGCACAAAAATG [CACACA_site7193]” stands 10.7; under “TAATAATAAAAATAAACACACATATATCTGTATTTA [CACACA_site5572]”, 9.74; under “TGTTTTTTATTTAATTGTACGAATTAAAAAAAATAA [XGTACX_site3009]”, 9.1.
On to “TCAAAGCACACATACACACACATATAGATTTATATA [CACACA_site6272]”, for which the “gcPBM binding intensity (ln)” value is 10.2.
Under “AAACCGTGGGAGCACACACACACACCGACACATATA [CACACA_site4338]” stands 10.4; under “CATATAAAAGGACACACACACACATATATATATATA [CACACA_site4674]”, 11.6.
With “TTTTTCATAAATATATGTACATATATTTTATATAAC [XGTACX_site3402]”, the “gcPBM binding intensity (ln)” value stood at 9.66.
Then “AAAAAATATATTAAGGCACACACATACATATATATA [CACACA_site9239]”, with 10.2.
